Measurements published in ChEMBL document CHEMBL3988442, “University of Dundee, Small-Polar-MMV Screening Library” (2021).

Columns and labels:
[1] = target: T1, Aspartate--tRNA(Asp/Asn) ligase (Mycobacterium tuberculosis (strain ATCC 25618 / H37Rv)) (UniProt P9WFW3); experiment: Assay for Asp RNA synthetase-1 from Mycobacterium tuberculosis; assay type: functional; set-up: scale not given: direction of the effect not stated beside the values; details: 30 µM; note: in the data most compounds retested in dose-response had high values
T1 sequence (whole entry): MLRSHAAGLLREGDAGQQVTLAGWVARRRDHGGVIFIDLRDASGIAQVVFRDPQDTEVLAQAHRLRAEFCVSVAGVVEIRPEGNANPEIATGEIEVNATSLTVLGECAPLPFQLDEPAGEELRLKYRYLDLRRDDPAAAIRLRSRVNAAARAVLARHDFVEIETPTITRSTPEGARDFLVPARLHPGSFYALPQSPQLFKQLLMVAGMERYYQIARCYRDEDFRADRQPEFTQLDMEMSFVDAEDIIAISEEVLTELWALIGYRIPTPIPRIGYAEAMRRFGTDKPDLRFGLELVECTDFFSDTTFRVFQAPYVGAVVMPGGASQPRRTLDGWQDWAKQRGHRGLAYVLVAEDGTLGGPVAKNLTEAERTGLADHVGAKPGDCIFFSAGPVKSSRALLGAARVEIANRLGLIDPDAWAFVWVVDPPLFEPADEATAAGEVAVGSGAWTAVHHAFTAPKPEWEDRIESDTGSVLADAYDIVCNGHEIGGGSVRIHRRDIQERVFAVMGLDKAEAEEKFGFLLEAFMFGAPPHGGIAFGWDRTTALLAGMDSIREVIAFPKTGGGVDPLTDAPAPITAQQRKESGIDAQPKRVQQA

[2] = target: Shiga toxin 2 (Escherichia coli O157:H7) (UniProt P09385+P09386); experiment: E. coli 0.157:H7 Shiga Toxin SOP - stx2 screening assay; assay type: functional; set-up: scale not given: direction of the effect not stated beside the values; details: 30 µM

Row | Compound | Percent Effect [1] | Percent Effect [2]
1 | CCC1c2ccsc2CCN1C(=O)NCc1ccccn1 (configuration not stated) | -0.144% | -4.32%
2 | CCc1n[nH]c(C2CN(C(=O)c3nc(C)n4ccccc34)CCO2)n1 (configuration not stated) | 2.55% | -2.71%
3 | COc1cccc(-c2nc(CNCCn3cccn3)cs2)c1 | -2.68% | -60.9%
4 | O=S(=O)(c1cccnc1)N1CCN(CCn2ccnc2)CC1 | -4.66% | -38.1%
5 | O=C(NC1CC(=O)N(Cc2cccc(F)c2)C1)c1ccncc1 (configuration not stated) | 0.413% | -9.17%
6 | O=C(CC1CC1)NCc1cn2c(n1)CN(C(=O)c1cccnc1)CC2 | 3.04% | -29.1%
7 | CC(=O)N1CCCC1c1nccc(C)n1 (configuration not stated) | 0.191% | 0.898%
8 | Cn1ncc2c(=O)[nH]c(CN3CCCC3CC3CCCCC3)nc21 (configuration not stated) | -3.06% | 22.5%
9 | O=C(NCCS(=O)(=O)N1CCc2ccccc21)c1c(O)cc(F)cc1F | -2.88% | 23%
10 | Cc1cc(CNC(=O)NC(C)c2ccncc2)no1 (configuration not stated) | 7.94% | -40%
11 | CN(C)C(=O)COCc1cncc2c1CCN(Cc1nccn1C)C2 | 10.5% | -47.9%
12 | Cc1cc(F)ccc1CN1CCCC2(C1)OCCO2 | -5.59% | 10.5%
13 | CCOCCOc1ccccc1C(=O)N1CCCC(c2ncc[nH]2)C1 (configuration not stated) | 7.07% | -32.6%
14 | COc1cccc2c1OCC(C(=O)N(C)CCCc1cnn(C)c1)C2 (configuration not stated) | 9.43% | -7.98%
15 | CCC(NC(=O)C1CCN(S(C)(=O)=O)CC1)c1ccc(OC)c(OC)c1 (configuration not stated) | 0% | -10.4%
16 | O=C(C1COCCO1)N1CCN(Cc2ccc3c(c2)CCO3)CC1 (configuration not stated) | 1.71% | 8.81%
17 | CCOCCCNC(=O)c1cc(C(C)C)nc(N2CCCCCC2)n1 | 1.1% | -56.1%
18 | CC(C)c1csc(C2CCCN(C(=O)c3ccc(=O)n(C)n3)C2)n1 (configuration not stated) | -1.11% | -6.52%
19 | COCCN1CCC(NCc2cccnc2)C1 (configuration not stated) | 4.4% | 15.8%
20 | O=C(N[C@@H]1CN(Cc2ccccc2)C[C@@H]2CCCO[C@@H]21)C1CC1 | 1.66% | -19.6%
21 | CC(NC(=O)CSCC#N)c1cccc(NC(=O)c2ccccc2)c1 (configuration not stated) | 1.91% | 6.38%
22 | Cc1nc(COCc2cnc3n2CCN(CC2CCC2)C3C)cs1 (configuration not stated) | -6% | -3.62%
23 | FC(F)(F)COCCN1CCN(c2ccc3nncn3n2)CC1 | 0.546% | -42.1%
24 | CNc1nc(CNC(=O)Nc2cccc(F)c2C)cs1 | -2.59% | 17.1%
25 | CC(C)Oc1ncnc2c1CCN(C(=O)c1cccn1C)CC2 | -1.46% | -10.4%
26 | O=C(NCCc1ccccn1)C1=NN(c2ccccc2)C(=O)CN1 | 11.3% | 1.11%
